Assay results from PubChem BioAssay (Tox21).
Several values for one entry are separate records, joined by “and”; a condition that tells them apart may be missing. Equal values may be shown once. Records with an inconclusive call do not appear. Where a call stands in place of a potency, no number is given. Where a structure was tested more than once in an assay, its records may differ in their call. Activity calls are given as the source filed them. Unless noted, calls follow the shape of the dose curve; as a rule, active = well fitted curve in the direction sought with a large enough effect in the repeat runs; inconclusive = weak or mixed curves; inactive = no such curve, though single readings can be large; an effect the other way counts as inactive or inconclusive.

Assays:
[1] = biological target: Aryl hydrocarbon receptor (Homo sapiens) (UniProt P35869); experiment: qHTS assay to identify small molecule that activate the aryl hydrocarbon receptor (AhR) signaling pathway (AID 743085); also: nearly all actives have a fitted effect of over 15% in size; also: potency is read from the fitted curve at half-maximal effect;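 as to activation: HG2L7.5c1 human HepG2 liver cells with stably integrated DRE-driven firefly reporter; series mostly up to about 70 µM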
Procedure, shortened: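 Cell line HG2L7.5c1 (human hepatoma, 20× DRE-luc). Plated, 5 h 37C, compound/DMSO added, 24 h 37C. CellTiter-Fluor 30 min 37C → fluorescence; then ONE-Glo 30 min RT → luminescence.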

[2] = qHTS assay to identify small molecule that activate the aryl hydrocarbon receptor (AhR) signaling pathway - cell viability counter screen (AID 743086);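 also: HepG2 liver cells carrying the AhR DRE luciferase reporter; series mostly up to about 70 µM; nearly all actives have a fitted effect of over 45% in size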
Procedure, shortened: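 HepG2-AhR-luc (HG2L7.5c1) cells, 4000/well, treated 24 h at 37 C with compound; viability measured as CellTiter-Fluor fluorescence after 30 min in the same wells as the luciferase read.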

[3] = qHTS assay for small molecule agonists of the antioxidant response element (ARE) signaling pathway - cell viability counter screen (AID 743203; calls by dose curve; also: nearly all actives have a fitted effect of over 55% in size)
Procedure, shortened: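 Following 16 hrs of compound treatment at 37C, HepG2 cells with an ARE-controlled beta-lactamase gene were lysed with CellTiter-Glo. Luminescence was read after 30 min at room temperature.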

[4] = qHTS assay for small molecule activators of the heat shock response signaling pathway - cell viability counter screen (AID 743209); also: nearly all actives have a fitted effect of over 50% in size
Procedure, shortened: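 Readout: CellTiter-Glo luminescence, 30 min at room temperature. System: HSE-bla HeLa cells, 1500/well, plated overnight. Treatment: compounds in DMSO, 5 h at 37 C.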

[5] = qHTS assay for small molecule activators of the heat shock response signaling pathway (AID 743210; active = well fitted activation curve with a large enough effect in the signal ratio in the repeat runs, with a control signal flat, not every such curve was filed as active; the % refers to the signal ratio; also: series mostly up to about 63 µM)
Procedure, shortened: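 HSE-bla HeLa cells (beta-lactamase reporter under heat shock response elements), plated overnight, then exposed to compounds 5 h at 37 C; LiveBLAzer B/G FRET substrate added, 2.5 h at room temperature, fluorescence intensity read.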

[6] = qHTS assay to identify small molecule antagonists of the peroxisome proliferator-activated receptor delta (PPARd) signaling pathway - cell viability counter screen (AID 743213); also: nearly all actives have a fitted effect of over 50% in size
Procedure, shortened: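 HEK293H cells with the PPARd UAS-bla reporter, co-treated 17 h at 37 C with compounds and L165041 (300 nM final), were lysed with CellTiter-Glo. Luminescence indicated viable cell content.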

[7] = qHTS assay to identify small molecule agonists of the farnesoid-X-receptor (FXR) signaling pathway - cell viability counter screen (AID 743218); also: nearly all actives have a fitted effect of over 45% in size
Procedure, shortened: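 Parallel cytotoxicity test: compound-treated (16 h, 37 C) HEK 293T FXR-bla reporter cells were lysed with CellTiter-Glo and luminescence recorded.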

[8] = qHTS assay to identify small molecule antagonists of the farnesoid-X-receptor (FXR) signaling pathway - cell viability counter screen (AID 743221; active = well fitted cell-killing curve with a large enough effect in the repeat runs, not every such curve was filed as active; also: nearly all actives have a fitted effect of over 50% in size)
Procedure, shortened: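 Luminescence from CellTiter-Glo measures cytotoxicity in GeneBLAzer FXR-UAS-bla HEK 293T cells. Cells were exposed to compounds with 50 uM chenodeoxycholic acid (final) for 16 h at 37 C, in wells also used for the reporter readout.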

[9] = qHTS assay to identify aromatase inhibitors - cell viability counter screen (AID 743084);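 also: cells stimulated with testosterone during compound exposure; nearly all actives have a fitted effect of over 55% in size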
[10] = qHTS assay for small molecule agonists of the antioxidant response element (ARE) signaling pathway (AID 743202; active = well fitted activation curve with a large enough effect in the signal ratio in the repeat runs, not every such curve was filed as active; the % refers to the signal ratio; also: potency is read from the fitted curve at half-maximal effect)
Procedure, shortened: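 ARE-bla HepG2 cells (beta-lactamase reporter under the antioxidant response element), plated 5 hours, then exposed to compounds 16 hours at 37 C. LiveBLAzer B/G FRET substrate added for 2 hours at room temperature; fluorescence intensity read.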

[11] = qHTS assay to identify small molecule agonists of the peroxisome proliferator-activated receptor delta (PPARd) signaling pathway - cell viability counter screen (AID 743211); also: nearly all actives have a fitted effect of over 55% in size
Procedure, shortened: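 HEK293H PPARd-bla, 3000 cells/well; 5 h preincubation 37C/5% CO2; cpd in DMSO, 17 h 37C; B/G FRET substrate 2 h RT; CellTiter-Glo 30 min RT, luminescence.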

[12] = biological target: Peroxisome proliferator-activated receptor delta (Homo sapiens) (UniProt Q03181); experiment: qHTS assay to identify small molecule antagonists of the peroxisome proliferator-activated receptor delta (PPARd) signaling pathway (AID 743215; active = well fitted inhibition curve with a large enough effect in the signal ratio in the repeat runs, not every such curve was filed as active; the % refers to the signal ratio;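 also: cells stimulated with agonist L165041 at 300 nM final during compound exposure; series mostly up to about 62 µM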)
Procedure, shortened: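 HEK293H UAS-bla, PPARd; agonist L165041 300 nM final with cpd in DMSO; 37 C 17 h; FRET substrate, RT 2 h; fluorescence intensity.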

[13] = biological target: Vitamin D3 receptor (Homo sapiens) (UniProt P11473); experiment: qHTS assay to identify small molecule agonists of the vitamin D receptor (VDR) signaling pathway (AID 743222; calls by dose curve)
Procedure, shortened: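 In VDR-bla cells, compound-induced beta-lactamase expression is quantified by FRET substrate fluorescence. Treatment lasts 16 h at 37C; substrate develops 2 h at room temperature.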

[14] = biological target: Vitamin D3 receptor (Homo sapiens) (UniProt P11473); experiment: qHTS assay to identify small molecule antagonists of the vitamin D receptor (VDR) signaling pathway (AID 743223; active = well fitted inhibition curve with a large enough effect in the signal ratio in the repeat runs, not every such curve was filed as active; the % refers to the signal ratio)
Procedure, shortened: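 Antagonist mode uses 1alpha,25-dihydroxyvitamin D3 at 3 nM final as stimulus. VDR-bla cells receive compounds in DMSO, incubate 16 h at 37C, then a beta-lactamase FRET substrate for 2 h at room temperature before fluorescence measurement.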

[15] = qHTS assay to identify small molecule antagonists of the peroxisome proliferator-activated receptor gamma (PPARg) signaling pathway - cell viability counter screen (AID 743194); also: nearly all actives have a fitted effect of over 55% in size
Procedure, shortened: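 Cytotoxicity counter screen in PPARg-bla HEK293H cells, same wells as reporter assay. Compounds plus 50 nM rosiglitazone (final) for 17 h at 37 C, then viability read by CellTiter-Glo luminescence.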

[16] = biological target: Peroxisome proliferator-activated receptor gamma (Homo sapiens) (UniProt P37231); experiment: qHTS assay to identify small molecule agonists of the peroxisome proliferator-activated receptor gamma (PPARg) signaling pathway (AID 743094; active = well fitted activation curve with a large enough effect in the signal ratio in the repeat runs, not every such curve was filed as active; the % refers to the signal ratio)
Procedure, shortened: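 Compounds dissolved in DMSO were added to PPARg UAS-bla HEK293H cells for 17 h at 37C, and reporter expression was quantified by fluorescence intensity after 1 h with LiveBLAzer B/G FRET substrate.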

[17] = biological target: Peroxisome proliferator-activated receptor gamma (Homo sapiens) (UniProt P37231); experiment: qHTS assay to identify small molecule antagonists of the peroxisome proliferator-activated receptor gamma (PPARg) signaling pathway (AID 743191; calls by dose curve; also: series mostly up to about 63 µM; nearly all actives have a fitted effect of over 30% in size)
Procedure, shortened: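 GeneBLAzer PPARg UAS-bla HEK293H cells, 5 h post-plating, exposed to compounds 17 h at 37C. LiveBLAzer B/G FRET substrate added for 1 h at room temperature; beta-lactamase reporter read by fluorescence intensity.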

[18] = biological target: Peroxisome proliferator-activated receptor delta (Homo sapiens) (UniProt Q03181); experiment: qHTS assay to identify small molecule agonists of the peroxisome proliferator-activated receptor delta (PPARd) signaling pathway (AID 743212; calls by dose curve)
Procedure, shortened: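 GeneBLAzer UAS-bla HEK293H cells carrying a PPARδ construct were exposed to compounds at 37 °C. Beta-lactamase activity was read by FRET fluorescence after 2 h at room temperature with LiveBLAzer B/G substrate.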

[19] = biological target: Bile acid receptor (Homo sapiens) (UniProt Q96RI1); experiment: qHTS assay to identify small molecule antagonists of the farnesoid-X-receptor (FXR) signaling pathway (AID 743217; active = well fitted inhibition curve with a large enough effect in the signal ratio in the repeat runs, not every such curve was filed as active; the % refers to the signal ratio)
Procedure, shortened: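 GeneBLAzer FXR-UAS-bla HEK 293T, CDCA-stimulated (50 uM final). Compound treatment 16 h, 37 °C. Detection: beta-lactamase cleavage of B/G FRET substrate, fluorescence.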

[20] = biological target: Bile acid receptor (Homo sapiens) (UniProt Q96RI1); experiment: qHTS assay to identify small molecule agonists of the farnesoid-X-receptor (FXR) signaling pathway (AID 743220; active = well fitted activation curve with a large enough effect in the signal ratio in the repeat runs, not every such curve was filed as active; the % refers to the signal ratio)
Procedure, shortened: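 Beta-lactamase reporter under UAS control in GeneBLAzer FXR HEK 293T cells (5000/well) measured with LiveBLAzer FRET substrate after 2 h at room temperature. Compound exposure lasted 16 h at 37C.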

Aryl hydrocarbon receptor (Homo sapiens), sequence (P35869 whole entry, looked up): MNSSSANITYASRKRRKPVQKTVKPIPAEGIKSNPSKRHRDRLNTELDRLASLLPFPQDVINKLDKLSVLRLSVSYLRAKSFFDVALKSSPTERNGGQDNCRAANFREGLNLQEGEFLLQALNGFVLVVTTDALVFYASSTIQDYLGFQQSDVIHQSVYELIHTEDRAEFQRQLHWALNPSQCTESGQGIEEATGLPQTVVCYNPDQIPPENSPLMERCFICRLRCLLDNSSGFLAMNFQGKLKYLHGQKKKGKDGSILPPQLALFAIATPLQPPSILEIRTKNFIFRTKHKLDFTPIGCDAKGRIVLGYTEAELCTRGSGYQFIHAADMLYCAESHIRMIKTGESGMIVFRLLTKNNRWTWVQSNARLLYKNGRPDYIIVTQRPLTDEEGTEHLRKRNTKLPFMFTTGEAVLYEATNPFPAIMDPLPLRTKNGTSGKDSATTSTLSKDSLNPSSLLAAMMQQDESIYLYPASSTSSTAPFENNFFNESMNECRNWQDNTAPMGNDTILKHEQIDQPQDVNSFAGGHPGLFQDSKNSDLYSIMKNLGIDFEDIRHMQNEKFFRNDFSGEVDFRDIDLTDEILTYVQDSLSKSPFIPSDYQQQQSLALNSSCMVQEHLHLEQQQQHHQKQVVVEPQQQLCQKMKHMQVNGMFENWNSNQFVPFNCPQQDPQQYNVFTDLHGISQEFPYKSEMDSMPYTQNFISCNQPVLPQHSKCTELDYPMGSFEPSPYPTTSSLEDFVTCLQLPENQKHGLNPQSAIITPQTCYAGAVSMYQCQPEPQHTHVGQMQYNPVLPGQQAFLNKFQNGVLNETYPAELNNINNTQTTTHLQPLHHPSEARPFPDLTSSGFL
Bile acid receptor (Homo sapiens), sequence (Q96RI1 whole entry, looked up): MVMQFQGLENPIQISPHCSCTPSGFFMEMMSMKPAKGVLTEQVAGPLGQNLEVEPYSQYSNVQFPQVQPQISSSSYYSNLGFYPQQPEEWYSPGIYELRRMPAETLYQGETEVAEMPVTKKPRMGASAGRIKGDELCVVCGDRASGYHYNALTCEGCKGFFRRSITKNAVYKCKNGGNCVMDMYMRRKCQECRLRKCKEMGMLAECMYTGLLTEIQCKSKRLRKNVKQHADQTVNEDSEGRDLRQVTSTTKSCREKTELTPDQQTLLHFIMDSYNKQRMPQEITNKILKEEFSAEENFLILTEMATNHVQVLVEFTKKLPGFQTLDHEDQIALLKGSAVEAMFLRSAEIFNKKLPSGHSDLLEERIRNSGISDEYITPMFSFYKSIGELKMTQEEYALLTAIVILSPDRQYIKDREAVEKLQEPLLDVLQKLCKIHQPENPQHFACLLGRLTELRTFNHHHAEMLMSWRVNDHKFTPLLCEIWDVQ
Peroxisome proliferator-activated receptor gamma (Homo sapiens), sequence (P37231 whole entry, looked up): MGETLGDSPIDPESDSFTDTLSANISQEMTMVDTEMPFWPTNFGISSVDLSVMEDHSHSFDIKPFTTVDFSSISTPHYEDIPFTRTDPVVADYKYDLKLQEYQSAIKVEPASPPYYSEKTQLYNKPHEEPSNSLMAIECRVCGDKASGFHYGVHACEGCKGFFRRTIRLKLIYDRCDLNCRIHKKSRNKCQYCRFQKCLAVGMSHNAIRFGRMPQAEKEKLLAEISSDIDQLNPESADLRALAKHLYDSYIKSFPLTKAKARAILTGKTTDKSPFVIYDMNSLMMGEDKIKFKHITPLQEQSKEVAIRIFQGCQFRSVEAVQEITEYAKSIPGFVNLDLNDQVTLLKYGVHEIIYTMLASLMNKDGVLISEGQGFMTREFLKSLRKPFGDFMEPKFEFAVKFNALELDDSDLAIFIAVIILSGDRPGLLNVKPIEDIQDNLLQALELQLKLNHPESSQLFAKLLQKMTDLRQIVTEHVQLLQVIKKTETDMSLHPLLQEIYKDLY
Peroxisome proliferator-activated receptor delta (Homo sapiens), sequence (Q03181 whole entry, looked up): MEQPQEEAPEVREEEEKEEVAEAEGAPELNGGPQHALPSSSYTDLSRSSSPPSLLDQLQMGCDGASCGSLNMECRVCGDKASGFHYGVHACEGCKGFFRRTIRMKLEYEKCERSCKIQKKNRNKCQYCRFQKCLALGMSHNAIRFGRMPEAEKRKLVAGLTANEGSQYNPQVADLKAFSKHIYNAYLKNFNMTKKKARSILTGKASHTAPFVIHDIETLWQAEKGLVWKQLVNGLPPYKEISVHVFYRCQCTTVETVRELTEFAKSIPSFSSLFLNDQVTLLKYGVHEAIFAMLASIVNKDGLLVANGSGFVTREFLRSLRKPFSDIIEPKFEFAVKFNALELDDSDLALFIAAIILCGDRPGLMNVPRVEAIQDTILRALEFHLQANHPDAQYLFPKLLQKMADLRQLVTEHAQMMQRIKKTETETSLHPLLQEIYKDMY
Vitamin D3 receptor (Homo sapiens), sequence (P11473 whole entry, looked up): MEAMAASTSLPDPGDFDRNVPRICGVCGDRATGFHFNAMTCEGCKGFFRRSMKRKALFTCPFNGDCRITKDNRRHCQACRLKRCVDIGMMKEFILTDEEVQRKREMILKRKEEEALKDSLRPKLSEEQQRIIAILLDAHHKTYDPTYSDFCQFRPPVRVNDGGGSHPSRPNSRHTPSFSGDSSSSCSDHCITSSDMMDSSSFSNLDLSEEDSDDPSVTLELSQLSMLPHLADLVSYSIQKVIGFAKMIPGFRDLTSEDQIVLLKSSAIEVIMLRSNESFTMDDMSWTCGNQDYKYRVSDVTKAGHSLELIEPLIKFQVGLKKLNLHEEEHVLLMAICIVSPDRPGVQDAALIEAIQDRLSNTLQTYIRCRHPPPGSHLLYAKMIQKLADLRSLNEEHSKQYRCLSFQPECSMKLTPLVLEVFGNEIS

Compound	Potency [1]	outcome [2]	outcome [3]	outcome [4]	Potency [5]	outcome [6]	Potency [7]	Potency [8]	Potency [9]	Potency [10]	outcome [11]	Potency [12]	outcome [13]	outcome [14]	outcome [15]	outcome [16]	outcome [17]	outcome [18]	outcome [19]	outcome [20]
CN(C)CCC(c1ccc(Cl)cc1)c1ccccn1 (stereo unspecified)	inactive	inactive	inactive	inactive	inactive	inactive	inactive	inactive												
CC1=C(C)S(=O)(=O)CCS1(=O)=O	inactive		inactive	inactive	inactive	inactive	inactive	inactive	inactive	1.09 µM (active)	inactive	inactive	inactive	inactive						
CC(C)CC(=O)CC(C)C		inactive	inactive	inactive	inactive	inactive	inactive	inactive		inactive	inactive		inactive	inactive	inactive					
O=C(Oc1ccccc1)c1ccccc1		inactive	inactive	inactive	inactive	inactive	inactive	inactive	inactive	inactive	inactive	inactive				inactive	inactive	inactive	inactive	inactive
C[C@H]1C[C@H]2[C@@H]3CCC4=CC(=O)C=C[C@]4(C)[C@@]3(F)[C@@H](O)C[C@]2(C)[C@@]1(O)C(=O)CO	inactive			inactive	inactive	inactive	inactive	inactive	inactive	inactive	inactive	inactive						inactive		
CC(c1cc2ccccc2s1)N(O)C(N)=O (stereo unspecified)		inactive		inactive	inactive	inactive	inactive	inactive	inactive	inactive	inactive	inactive	inactive	inactive	inactive			inactive		
c1ccc2scnc2c1	inactive and 19.3 µM (active)		inactive	inactive	inactive	inactive	inactive	inactive	inactive	inactive	inactive		inactive	inactive		inactive	inactive	inactive		
CCCCCCCCC/C=C/CC1CC(=O)OC1=O (stereo unspecified)				inactive	inactive	inactive		inactive			inactive		inactive	inactive	inactive					inactive
FC(F)(F)c1ccc(Cl)c(Cl)c1	inactive		inactive	inactive	inactive	inactive	inactive	inactive	inactive	inactive	inactive	inactive	inactive			inactive	inactive			
CC1=CC(=O)NS(=O)(=O)O1	inactive		inactive	inactive	inactive	inactive	inactive	inactive	inactive	inactive	inactive		inactive	inactive	inactive					inactive
COCCCOc1ccnc(CS(=O)c2nc3ccccc3[nH]2)c1C (stereo unspecified)	9.44 µM (active) and 3.05 µM (active)			inactive	inactive	inactive	inactive	inactive	inactive	6.09 µM (active)	inactive				inactive					
C[C@H]1C[C@@H]2[C@H]([C@@H](O)C[C@@]3(C)[C@H]2CC[C@]3(O)C(=O)CO)[C@@]2(C)C=CC(=O)C=C12	inactive			inactive		inactive	inactive	inactive	inactive	inactive	inactive	inactive				inactive	inactive			
Cc1cnc(C(=O)NCCc2ccc(S(=O)(=O)NC(=O)NC3CCCCC3)cc2)cn1				inactive	inactive	inactive	inactive	inactive	inactive		inactive				inactive	inactive		inactive		
O=C(O)c1ccccc1C(c1ccc(O)cc1)c1ccc(O)cc1	inactive			inactive	inactive	inactive	inactive	inactive	inactive		inactive	inactive				inactive	inactive			
CC(=O)OCC(=O)[C@@]12N=C(C)O[C@@H]1C[C@H]1[C@@H]3CCC4=CC(=O)C=C[C@]4(C)[C@H]3[C@@H](O)C[C@@]12C		inactive	inactive	inactive	inactive	inactive	inactive	inactive	inactive		inactive	inactive	inactive	inactive	inactive	inactive	inactive	inactive		
NNc1nncc2ccccc12	9.69 µM (active)	inactive	inactive	inactive	inactive	inactive	inactive	inactive			inactive		inactive	inactive						
CC1=CCC2CC1C2(C)C (stereo unspecified)		inactive	inactive	inactive	inactive	inactive	inactive	inactive	inactive	inactive	inactive		inactive			inactive				
Oc1cccc2ccccc12		inactive	inactive	inactive	inactive	inactive	inactive	inactive		31.4 µM (active) and 30.6 µM (active)	inactive		inactive	inactive	inactive					inactive
CC(C)(C)[C@@H](O)[C@@H](Cc1ccc(Cl)cc1)n1cncn1			inactive	inactive	inactive	inactive	inactive	inactive	inactive	inactive	inactive	inactive	inactive	inactive	inactive	inactive	inactive	inactive		inactive
O=C(CC(C(=O)OC1CCCCC1)S(=O)(=O)O)OC1CCCCC1 (stereo unspecified)			inactive	inactive	inactive	inactive	inactive	inactive	inactive	inactive	inactive	inactive			inactive	inactive			inactive	inactive
CCCCOC(=O)COc1ccc(Cl)cc1Cl			inactive	inactive	inactive	inactive	inactive	inactive	inactive	inactive	inactive		inactive	inactive		inactive	inactive			inactive
OCCOCCN1CCN(C2=Nc3ccccc3Sc3ccccc32)CC1	inactive	inactive		inactive	inactive		inactive	inactive			inactive		inactive	inactive	inactive					inactive
O=[N+]([O-])c1ccc(/C=C/c2ccc([N+](=O)[O-])cc2S(=O)(=O)O)c(S(=O)(=O)O)c1	inactive			inactive	inactive	inactive	inactive	inactive	inactive	inactive	inactive		inactive	inactive		inactive	inactive			
CCCCCCCCCCCCOCCO	inactive		inactive	inactive	inactive	inactive	inactive	inactive	inactive	inactive	inactive					inactive	inactive			
